The results in this text go back to PubChem BioAssay (NCATS).

Several values for one entry are separate records, joined by “and”; a condition that tells them apart may be missing. Identical values can stand only once. Records with an inconclusive call do not appear. Unmarked numbers belong to inactive results. Activity calls are given as the source filed them. The call rests on the fitted dose curve; in most records, active means well fitted curve in the direction sought with a large enough effect; inconclusive means small, poorly fitted or top-dose-only effect, or another doubt; inactive means no such curve, though single readings can be large; an effect the other way counts as inactive or inconclusive.

A short description of test [1]: Viability qHTS for spleen associated tyrosine kinase inhibitor (SYKi) naive MV4-11 cells (AID 1963823). Further: nearly all actives have a fitted effect of over 40% in size. Put shortly: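 Read-out: CellTiter-Glo luminescence. Exposure: 72 hr, 37 C, 5% CO2, 95% humidity. Cells: MV4-11 without SYK inhibitor history, 500/well, qHTS format.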
A short description of test [2]: Viability qHTS for spleen associated tyrosine kinase inhibitor (SYKi) drug resistant MV4-11 cells (AID 1963824). Further: nearly all actives have a fitted effect of over 35% in size. Put shortly: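 SYK inhibitor-resistant MV4-11 AML cells, 500 per well, added to predispensed compounds and incubated 72 hr at 37 C, 5% CO2. Viability measured by CellTiter-Glo luminescence after 10 min at room temperature.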
The nature of test [3]: Quantitative highthroughput screen to assess conditional lethalithy of P12 Ichikawa cells grown in Human Plasma-Like Medium with dialyzed fetal bovine serum (HPLM+ds) (AID 1963879). Further: nearly all actives have a fitted effect of over 35% in size. On Viability: series mostly up to about 46 µM. The note with it: Potency: viability. The gist of the method:
(§1)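 Each medium arm—HPLM with 10% dialyzed FBS, or RPMI1640 with 5 mM glucose and 10% untreated or dialyzed FBS—was screened against an 11-point, 3-fold compound titration for 48 h at 37 °C, with CellTiter-Glo luminescence as endpoint.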

Test [4] in a line: Quantitative highthroughput screen to assess conditional lethalithy of P12 Ichikawa cells grown in RPMI1640 with dialyzed fetal bovine serum (RPMI+ds) (AID 1963880). Further: nearly all actives have a fitted effect of over 35% in size.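 On Viability: 100% = DMSO wells and 0% = empty wells on each plate.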 The note with it: Potency: P12-Ichikawa viability. The gist of the method:
as §1

Test [5] can be described thus: Quantitative highthroughput screen to assess conditional lethalithy of P12 Ichikawa cells grown in RPMI1640 with untreated serum (RPMI+s) (AID 1963881). Further: nearly all actives have a fitted effect of over 35% in size.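 On Viability: series mostly up to about 46 µM; 100% = DMSO wells and 0% = empty wells without cells.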 To be noted: Potency: viability. The gist of the method:
as §1

Test [6] can be described thus: Quantitative highthroughput screen to assess conditional lethalithy of SEM cells grown in Human Plasma-Like Medium with dialyzed fetal bovine serum (HPLM+ds) (AID 1963882). Further: nearly all actives have a fitted effect of over 35% in size. On Viability: series mostly up to about 46 µM. The gist of the method: as §1
The nature of test [7]: Quantitative highthroughput screen to assess conditional lethalithy of SEM cells grown in RPMI1640 with dialyzed fetal bovine serum (RPMI+ds) (AID 1963884). Further: nearly all actives have a fitted effect of over 35% in size.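 On Viability: series mostly up to about 46 µM; 100% = DMSO control wells and 0% = empty wells without cells.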 Put shortly: as §1
Test [8] is described as follows: Cellular viability qHTS for adrenocortical cancer (ACC) cell line NCI-H295R (AID 1963990). Further: nearly all actives have a fitted effect of over 60% in size. Put shortly:
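CellTiter-Glo ATP luminescence, read 48 h after compound addition, measured viability of NCI-H295R adrenocortical cells grown serum-free with ITS. Final concentrations spanned up to 46 uM. Data normalized to DMSO and doxorubicin, fitted for IC50 and maximal response.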

Test [9] in a line: Quantitative highthroughput screen to assess conditional lethalithy of SEM cells grown in RPMI1640 with unreated serum (RPMI+s) (AID 1963883). Further: nearly all actives have a fitted effect of over 35% in size. The gist of the method: as §1
Test [10] is described as follows: Cellular viability qHTS for adrenocortical cancer (ACC) cell line SW-13 (AID 1963989). Further: nearly all actives have a fitted effect of over 65% in size.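 On activity (max response): cells grown in serum-free medium with ITS supplement; on the % scale 0 is the no-effect control and ±100 the full control effect.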 The note with it: SW-13 ACC cells viability, CellTiter-Glo, 48 h; activity (max response): stronger effect = lower value. Put shortly:
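Viability was read as CellTiter-Glo luminescence after 48 h compound treatment (up to 46 uM final) of SW-13 cells grown serum-free; titration curves were fit with a four-parameter logistic model to give IC50 and efficacy.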

Test [11] in a line: Quantitative highthroughput screen to assess conditional lethalithy of NOMO1 cells grown in Human Plasma-Like Medium with dialyzed fetal bovine serum (HPLM+ds) (AID 1963878). Further: nearly all actives have a fitted effect of over 35% in size. The gist of the method: as §1
Potency means the concentration at half of the fitted maximal effect.

Turning to `CC1=C(C(=O)Nc2cc3cn[nH]c3cc2F)C(c2ccc(Cl)cc2F)N=C(c2ccnc(Cl)c2)N1` (stereo not drawn), the Potency was 4.61 µM (active) in test [1]; 4.61 µM (active) and 5.9 µM (active) in test [2]; 20.9 µM (active) in [3]; 20.9 µM (active) in test [4]; 18.7 µM (active) in test [5]; 16.6 µM (active) in [6]. In addition, the results for the Potency in [7] and in [8] were 16.6 µM (active) and 25.1 µM (active), respectively.

Regarding `CN1CCN(CCOc2cc(OC3CCOCC3)c3c(Nc4c(Cl)ccc5c4OCO5)ncnc3c2)CC1`, the Potency is 6.51 µM (active) and 5.9 µM (active) in test [1]; 9.2 µM (active) and 9.34 µM (active) in test [2]; 8.33 µM (active) in [3]; 18.7 µM (active) in [4]; 6.62 µM (active) in test [9]; 10.5 µM (active) in test [7]. Moreover, the results for the Potency in test [10] and in test [8] were 3.98 µM (active) and 31.6 µM (active), respectively.

`Oc1ccc([C@@H]2Oc3ccc(O)cc3[C@@H]3CCC[C@@H]32)cc1`: the Potency in test [1] was 5.8 µM (active); in test [2] it was 4.61 µM (active); in [3], 13.2 µM (active); in test [5], 11.8 µM (active); in test [7], 10.5 µM (active); in test [8] it was 7.08 µM (active).

With `COc1ccc(S(=O)(=O)Nc2cccnc2Nc2ccc(O)cc2)cc1`, the Potency was 0.934 µM (active) in [1]; 0.833 µM (active) in [2]; 3.32 µM (active) in [3]; 3.32 µM (active) in [5]; 2.35 µM (active) in [6]; 3.16 µM (active) in test [10].

Turning to `FC(F)c1nc2ccccc2n1-c1nc(N2CCOCC2)nc(N2CCOCC2)n1`, the Potency in [1] was 0.186 µM (active); in test [2], 820 nM (active) and 525 nM (active); in [11], 14.8 nM (active); in [8] it was 0.562 µM (active).

With `CCc1cccc(CC)c1NC(=O)N1Cc2[nH]nc(NC(=O)c3ccc(N4CCN(C)CC4)cc3)c2C1`, the Potency was 1.46 µM (active) and 1.66 µM (active) in test [1]; 1.03 µM (active) and 1.05 µM (active) in test [2]; 1.87 µM (active) in test [3]; 4.18 µM (active) in test [6]; 1.66 µM (active) in [9]; 1.66 µM (active) in test [7].

Regarding `Cn1cnc2c(F)c(Nc3ccc(Br)cc3F)c(C(=O)NOCCO)cc21`, the Potency in test [1] was 0.206 µM (active); in test [2] it was 0.146 µM (active); in test [10], 17.8 µM (active). The Potency result in test [3], in [4], in test [5] and in test [8] was “inactive” each time.

Regarding `C[C@@]1(C(=O)Nc2ccc(F)nc2)CCCN1c1nc(Nc2cc(C3CC3)[nH]n2)c2cccn2n1`, the Potency in test [1] is 1.46 µM (active); in test [2], 1.84 µM (active); in [3], 2.96 µM (active); in test [5], 2.96 µM (active); in [6] it was 4.18 µM (active); in test [7], 3.32 µM (active). The Potency in test [8] was 0.199 µM (active).

As to `Cc1nc2c(-c3cnc(N)nc3)nc(N3CCOCC3)nc2n1C(C)C`, the Potency in test [1] is 0.209 µM (active); in test [2], 326 nM (active) and 468 nM (active); in test [3], 0.0029 µM (active); in test [4], 0.0234 µM (active); in test [5], 0.0186 µM (active); in test [8], 0.562 µM (active).

In the case of `O=C(Nc1nc2cccc(-c3ccc(CN4CCS(=O)(=O)CC4)cc3)n2n1)C1CC1`, the Potency in test [1] was 2.59 µM (active) and 5.25 µM (active); in [2], 2.91 µM (active) and 7.42 µM (active); in test [11], 23500 nM (active); in test [10], 25.1 µM (active).

As to `COc1cc2c(cc1Cc1cccc(Cl)c1F)c(=O)c(C(=O)O)cn2[C@H](CO)C(C)C`, the Potency in [1] is 5.9 µM (active); in test [2], 7.42 µM (active); in test [3] it was 26.4 µM (active); in test [4], 16.6 µM (active); in test [5] it was 16.6 µM (active); in [8], 25.1 µM (active).

As for `Cc1ccc(C(=O)Nc2ccc(CN3CCN(C)CC3)c(C(F)(F)F)c2)cc1C#Cc1cnc2cccnn12`, the Potency result in [1] is “inactive”. The Potency in [2] was 0.0053 µM (active); in test [11], 935 nM (active); in [10] it was 3.16 µM (active); in test [8], 4.47 µM (active).

For the molecule `C[C@H](Cc1ccc(O)c(O)c1)[C@@H](C)Cc1ccc(O)c(O)c1`, the Potency in test [1] is 1.46 µM (active); in [2], 1.86 µM (active) and 1.03 µM (active); in test [3], 20.9 µM (active); in [4] it was 16.6 µM (active); in test [5], 18.7 µM (active).

For the molecule `OCCN1CCN(CCCN2c3ccccc3Sc3ccc(C(F)(F)F)cc32)CC1`, the Potency in test [1] was 16.8 µM (active) and 5.25 µM (active); in test [2] it was 26.6 µM (active) and 5.25 µM (active); in test [3], 7.43 µM (active); in [4], 14.8 µM (active); in test [5], 11.8 µM (active). Besides, in [10], the activity (max response) is 8.75%. For the same molecule, the Potency result in test [8] is “inactive”.

`CCN1CCC(n2cc(CNc3cc(Cl)c4ncc(C#N)c(Nc5ccc(F)c(Cl)c5)c4c3)nn2)CC1`: the Potency in test [1] was 13 µM (active); in [2] it was 11.6 µM (active); in test [3] it was 4.18 µM (active); in [5], 18.7 µM (active); in test [6], 18.7 µM (active); in [9], 3.32 µM (active). Also, the Potency was 13.2 µM (active) in test [7] and 31.6 µM (active) in test [8].

Turning to `CNc1nccc(-c2cccnc2Oc2cc(C(=O)Nc3cccc(C(F)(F)F)c3)ccc2C)n1`, the Potency in test [1] was 517 nM (active) and 1.18 µM (active); in [2] it was 1.3 µM (active) and 2.09 µM (active). Also, the Potency result in test [3], in test [4], in [6] and in test [7] was “inactive” throughout.

Regarding `CN(CC(=O)N(Cc1ccc(C2CCCCC2)cc1)c1ccc(C(=O)O)c(O)c1)S(=O)(=O)c1c(F)c(F)c(F)c(F)c1F`, the Potency in test [1] was 4.17 µM (active); in [2], 2.63 µM (active); in [3], 20.9 µM (active); in test [9], 16.6 µM (active).
